Only a selection was taken, and hits are over-represented in it overall.
IDE exosite FP: displaces the probe from the exo-site of human IDE; 6.3% of 17,000 active; P14735; z-score at 20 µM; purified IDE, FL-6b probe fluorescence polarization; hits give low values;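 active = z-score of -3 or lower, meaning strong loss of probe binding signal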;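 also: His-tagged human IDE residues 42-1019 made in E. coli with 30 nM FL-6b probe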
An asterisk follows results filed as active.

SMILES	IDE exosite FP
CC(C)C#Cc1ccc([C@H]2[C@@H](CO)N3C(=O)CN(C(=O)NC4CCCC4)C[C@@H]23)cc1	0.77
CC(=O)NC[C@@H]1[C@@H](c2ccc(C3=CCCC3)cc2)[C@@H](CO)N1C(=O)C1CCC1	1.1
Cc1ccccc1-c1ccc([C@H]2[C@H]3CN(C(=O)NC4CCCC4)CC(=O)N3[C@H]2CO)cc1	-12*
CN1C(=O)c2cc(NC(=O)c3ccc(F)c(F)c3)ccc2OC[C@@H]2O[C@@H](CC(=O)N3CCCCC3)CC[C@@H]21	0.21
C[C@@H]1CN([C@H](C)CO)C(=O)c2cc(NS(=O)(=O)c3cn(C)cn3)ccc2O[C@@H]1CN(C)S(=O)(=O)c1ccc(F)cc1	0.72
COc1ccc(C[C@@H]2CCn3cc(nn3)COC[C@H](c3ccccc3)NC2=O)cc1	-0.39
O=C(Nc1ccccc1F)N1CCCCN2[C@@H](CO)[C@@H](c3ccc(/C=C/c4ccccc4)cc3)[C@@H]2C1	-1.2
O=C(c1cnccn1)N1CC(=O)N2[C@H](CO)[C@@H](c3ccc(C#CC4CC4)cc3)[C@@H]2C1	-1.4
CCC(=O)N1CC(=O)N2[C@H](CO)[C@@H](c3ccc(C#CCc4ccccc4)cc3)[C@@H]2C1	-0.78
COc1ccc(-c2ccc([C@H]3[C@@H](CO)N4CCCCN(S(=O)(=O)c5cccs5)C[C@H]34)cc2)cc1	1.3
Cc1ccccc1-c1ccc([C@@H]2[C@H]3CN(C(=O)Cc4ccccn4)CC(=O)N3[C@H]2CO)cc1	-18*
CC(C)N(C[C@@H]1N[C@@H](CO)[C@@H]1c1ccccc1)S(=O)(=O)c1ccccc1	0.88
O=C(c1cnccn1)N1CC(=O)N2[C@H](C1)[C@@H](c1ccc(/C=C/c3ccccc3)cc1)[C@@H]2CO	-1.7
O=C(Nc1cccc(F)c1)N1CC(=O)N2[C@H](CO)[C@@H](c3ccc(C#Cc4cccnc4)cc3)[C@@H]2C1	3.4
C[C@@H]1CCCCO[C@@H](CN(C)C(=O)CCCN(C)C)[C@H](C)CN([C@@H](C)CO)C(=O)c2cc(NS(=O)(=O)c3ccc(Cl)cc3)ccc2O1	1.5
CC(C)NC(=O)N1CC(=O)N2[C@H](CO)[C@H](c3ccc(/C=C/c4ccccc4)cc3)[C@@H]2C1	-2.1
COc1cccc(-c2ccc([C@@H]3[C@@H](CO)N4CCCCN(C(=O)NC(C)C)C[C@H]34)cc2)c1	-6.6*
CCCNC(=O)N1CC(=O)N2[C@H](CO)[C@H](c3ccc(-c4ccc(C)cc4)cc3)[C@@H]2C1	-1.4
COCC#Cc1ccc([C@@H]2[C@H](CO)N3C(=O)CN(C(=O)c4ccncc4)C[C@@H]23)cc1	0.99
CN(C)CC(=O)N1CCCCN2[C@H](CO)[C@H](c3ccc(-c4ccccc4)cc3)[C@H]2C1	2.3
Cc1ccccc1-c1ccc([C@@H]2[C@H](CO)N3CCCCN(C(=O)Nc4ccccc4)C[C@@H]23)cc1	-5*
COc1ccc(-c2ccc([C@H]3[C@H](CO)N4CCCCN(C(=O)c5ccc6c(c5)OCO6)C[C@@H]34)cc2)cc1	1.3
CCCC(=O)Nc1ccc2c(c1)C(=O)N(C)[C@H]1CC[C@H](CC(=O)N3CCCCC3)O[C@@H]1CO2	0.53
CN1C(=O)c2cc(NC(=O)Cc3cccs3)ccc2OC[C@H]2O[C@H](CC(=O)NCCCN3CCOCC3)CC[C@@H]21	-0.35
O=S(=O)(c1ccccc1)N1CCCCN2[C@H](CO)[C@H](c3ccc(-c4cncnc4)cc3)[C@@H]2C1	1.4
SMILES	IDE exosite FP
C[C@@H]1CC(=O)NCC/C=C\C[C@H](c2cccc(Cl)c2)NC1=O	-0.051
CC(=O)N1CCCCN2[C@H](C1)[C@H](c1ccc(C#Cc3ccccc3F)cc1)[C@@H]2CO	-4.7*
O=C(Cc1ccccn1)N1CC(=O)N2[C@H](C1)[C@H](c1ccc(-c3ccccc3)cc1)[C@@H]2CO	-1.5
COc1cccc(CN2CCCCN3[C@@H](CO)[C@@H](c4ccc(-c5ccccc5OC)cc4)[C@@H]3C2)c1	-1.5
Cc1cccc(-c2ccc([C@@H]3[C@@H](CO)N4CCCCN(C(=O)c5ccncc5)C[C@@H]34)cc2)c1	-3.1*
CN1C(=O)c2cc(NC(=O)c3cnccn3)ccc2OC[C@@H]2O[C@H](CC(=O)N[C@H]3CCN(Cc4ccccc4)C3)CC[C@H]21	-0.92
CN(C)CC(=O)N1CCCCN2[C@@H](CO)[C@@H](c3ccc(/C=C/c4ccccc4)cc3)[C@@H]2C1	-12*
O=C(Cc1ccccc1)N1CC(=O)N2[C@H](CO)[C@@H](c3ccc(C#CCc4ccccc4)cc3)[C@H]2C1	2.1
OC[C@H]1[C@@H](c2ccc(-c3ccccc3)cc2)[C@H]2CN(CCC(F)(F)F)CCCCN21	1.8
Cc1cccc(-c2ccc([C@@H]3[C@@H](CO)N4CCCCN(Cc5cncnc5)C[C@H]34)cc2)c1	-4.6*
CCCNC(=O)C[C@@H]1CC[C@@H]2[C@H](COC[C@H](O)CN2C(=O)c2ccc(F)cc2)O1	0.97
CN(C)CC(=O)N1[C@H](C#N)[C@H](c2ccccc2-c2ccccc2F)[C@@H]1CO	-0.28
O=C(C1CCOCC1)N1CC(=O)N2[C@H](CO)[C@@H](c3ccc(C#CC4CC4)cc3)[C@H]2C1	3.1
COc1cc(CN2[C@@H]3CNC[C@H]2C3c2ccc(-c3cccc(C)c3)cc2)cc(OC)c1 (stereo partly drawn)	-7.2*
CCCC(=O)Nc1ccc2c(c1)OC[C@H](C)NC[C@@H](C)[C@@H](OC)CN(C)C2=O	-0.61
O=S(=O)(c1ccccc1F)N1CCCCN2[C@H](CO)[C@H](c3ccc(-c4cccnc4)cc3)[C@H]2C1	-0.75
O=C(Nc1ccccc1F)N1CC(=O)N2[C@H](CO)[C@@H](c3ccc(C#Cc4ccccc4)cc3)[C@H]2C1	-0.57
CNC(=O)C[C@@H]1CC[C@H]2[C@@H](COC[C@H](O)CN2Cc2ccccc2F)O1	-0.079
CN(C)C(=O)c1ccc(-c2ccc([C@@H]3[C@@H](CO)N4CCCCN(CC5CC5)C[C@@H]34)cc2)cc1	4.3
C/C=C/c1ccc(C2[C@H]3CNC[C@@H]2N3S(C)(=O)=O)cc1 (stereo partly drawn)	-0.18
N#C[C@@H]1[C@H](c2ccccc2/C=C/c2ccccc2)[C@H](CO)N1S(=O)(=O)c1ccc(F)cc1	0.61
O=C(c1cccc(F)c1)N1CC(=O)N2[C@H](CO)[C@@H](c3ccc(C#Cc4ccc(F)cc4)cc3)[C@@H]2C1	1.3
CCN(C[C@H]1[C@H](c2ccccc2)[C@@H](CO)N1S(C)(=O)=O)C(=O)C1CCCC1	-0.46
C/C=C/c1ccc([C@@H]2[C@@H](CO)N(C(=O)C3CC3)[C@H]2CN(CC)C(C)=O)cc1	2.8
O=C(C1CCCCC1)N1CC(=O)N2[C@H](C1)[C@H](c1ccc(C#Cc3cccc(F)c3)cc1)[C@@H]2CO	2.1
SMILES	IDE exosite FP
COc1cccc(NC(=O)Nc2ccc3c(c2)C(=O)N(C)C[C@H](OC)[C@@H](C)CN[C@H](C)CO3)c1	-1.2
Cc1ccccc1-c1ccc([C@@H]2[C@@H](CO)N3C(=O)CN(S(C)(=O)=O)C[C@H]23)cc1	-1.5
CC(=O)NC[C@H]1[C@@H](c2ccccc2)[C@@H](CO)N1C(=O)Cc1ccncc1	1.3
CNC[C@H]1OCCCC[C@H](C)Oc2ccc(NC(=O)Nc3ccc(OC)cc3)cc2C(=O)N([C@H](C)CO)C[C@H]1C	0.85
CCC(=O)N1CCCCN2[C@H](CO)[C@H](c3ccc(C#Cc4ccccc4)cc3)[C@H]2C1	-4.7*
O=C1CNC[C@H]2[C@@H](c3ccc(C4=CCCCC4)cc3)[C@H](CO)N12	1.7

High-throughput results (PubChem BioAssay)
